Results reported in PubChem BioAssay (NCATS).
Several values for one entry are separate records, joined by “and”; a condition that tells them apart may be missing. Equal values may be shown once. Inconclusive results are not listed. A structure can be active in one record and inactive in another. Activity calls are given as the source filed them. Unless noted, the call rests on the fitted dose curve; in most records, active means well fitted curve in the direction sought with a large enough effect; inconclusive means small, poorly fitted or top-dose-only effect, or another doubt; inactive means no such curve, though single readings can be large; an effect the other way counts as inactive or inconclusive.

What was measured:
[1] = target: Voltage-gated inwardly rectifying potassium channel KCNH2 (Homo sapiens) (UniProt Q12809); experiment: qHTS Assay for Small Molecule Inhibitors of the Human hERG Channel Activity (AID 588834);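 further: lower thallium flux fluorescence means stronger hERG block; nearly all actives have a fitted effect of over 50% in size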; further: potency means the concentration at half of the fitted maximal effect
In short: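 Concentration-response qHTS measuring drop in thallium-sensitive dye signal. U2OS cells carrying BacMam hERG; compound exposure ~10 min, then stimulation buffer and 2 min read at 1 sec intervals.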

[2] = target: Luciferin 4-monooxygenase (Photinus pyralis) (UniProt P08659); experiment: Biochemical firefly luciferase enzyme assay for NPC (AID 624030); further: nearly all actives have a fitted effect of over 70% in size; further: potency means the concentration at half of the fitted maximal effect
In short: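 Direct inhibition of firefly luciferase enzyme (10 nM final, 50 mM Tris Acetate) assessed by luminescence within 5 minutes. Percent activity scaled between DMSO and PTC124 positive control, with concentration-effect curves classified by fit quality and response.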

[3] = S16 Schwann cell PMP22 intronic element firefly luciferase assay (AID 624032); further: nearly all actives have a fitted effect of over 30% in size; further: potency means the concentration at half of the fitted maximal effect
In short: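 Luciferase reporter of PMP22 intronic-element expression in stably transfected S16 rat Schwann cells, read by ONE-Glo luminescence after 24 h compound exposure at 37 C. Activity scaled between DMSO (0%) and positive-control PTC124; concentration-effect curves quality-classified.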

[4] = S16 Schwann cell PMP22 intronic element beta-lactamase assay (AID 624044; calls by dose curve; further: nearly all actives have a fitted effect of over 15% in size; further: potency means the concentration at half of the fitted maximal effect)
In short: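 Rat S16 Schwann cells with beta-Lac driven by a PMP22 intronic element, compound-treated 24 h at 37 °C. LiveBLAzer FRET B/G read: 460 nm normalized to potassium clavulanate vs DMSO; 535 nm FRET as viability; concentration-effect curves classified.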

[5] = qHTS of Trypanosoma Brucei Inhibitors: LOPAC Validation (AID 624147); further: potency means the concentration at half of the fitted maximal effect
In short: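 Screened from lowest to highest concentration, compounds were pinned into TbPYK/substrate mixtures, and ADP (130 uM final) was added. Plates sat at room temperature for 45 min prior to Kinase-Glo Plus detection by luminescence.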

[6] = target: Glucagon-like peptide 1 receptor (Homo sapiens) (UniProt P43220); experiment: qHTS of GLP-1 Receptor Agonists: LOPAC Validation (AID 624148);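 further: luminescence from a luciferase reporter switched on by cAMP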; further: potency means the concentration at half of the fitted maximal effect
In short: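 Agonism scored as increased luciferase luminescence driven by cAMP in HEK293 clones carrying GLP-1R. Cells settled 12 hours, received compound for 4-6 hr at 37 deg C, 5% CO2, and were read after 12 min detection reagent at RT.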

[7] = qHTS of Nrf2 Activators: LOPAC Validation (AID 624149)
In short: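 AREc32 cells carrying an ARE-driven firefly luciferase were grown overnight in OPTI-MEM with 5% FBS, then exposed to compounds for 24 hr at 37 deg C. Luciferase signal was read after 30 min with Steady-Glo at RT.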

[8] = target: Glutaminase kidney isoform, mitochondrial (Homo sapiens) (UniProt O94925); experiment: qHTS for Inhibitors of Glutaminase (GLS): LOPAC Validation (AID 624146); further: nearly all actives have a fitted effect of over 60% in size; further: potency means the concentration at half of the fitted maximal effect
In short: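 hKGA in 45 mM KH2PO4 (pH 8.2), 0.02% Tween-20 with compound, then 1mM L-Glutamine (stock as added) plus glutamate oxidase/HRP/Amplex red coupling mix. Fluorescence read initially and after 30 min at RT; signal change reflects glutamate formation.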

[9] = S16 Schwann cell viability assay (CellTiter-Glo assay) (AID 624031); further: nearly all actives have a fitted effect of over 70% in size; further: potency means the concentration at half of the fitted maximal effect
In short: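 This viability control uses native rat S16 Schwann cells grown in DMEM plus 10% FBS. After a 24 h compound treatment at 37 °C, CellTiter-Glo luminescence reports ATP content, scaled against DMSO-treated and cell-free wells.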

Measured: Potency

Voltage-gated inwardly rectifying potassium channel KCNH2 (Homo sapiens), sequence (Q12809 whole entry, looked up): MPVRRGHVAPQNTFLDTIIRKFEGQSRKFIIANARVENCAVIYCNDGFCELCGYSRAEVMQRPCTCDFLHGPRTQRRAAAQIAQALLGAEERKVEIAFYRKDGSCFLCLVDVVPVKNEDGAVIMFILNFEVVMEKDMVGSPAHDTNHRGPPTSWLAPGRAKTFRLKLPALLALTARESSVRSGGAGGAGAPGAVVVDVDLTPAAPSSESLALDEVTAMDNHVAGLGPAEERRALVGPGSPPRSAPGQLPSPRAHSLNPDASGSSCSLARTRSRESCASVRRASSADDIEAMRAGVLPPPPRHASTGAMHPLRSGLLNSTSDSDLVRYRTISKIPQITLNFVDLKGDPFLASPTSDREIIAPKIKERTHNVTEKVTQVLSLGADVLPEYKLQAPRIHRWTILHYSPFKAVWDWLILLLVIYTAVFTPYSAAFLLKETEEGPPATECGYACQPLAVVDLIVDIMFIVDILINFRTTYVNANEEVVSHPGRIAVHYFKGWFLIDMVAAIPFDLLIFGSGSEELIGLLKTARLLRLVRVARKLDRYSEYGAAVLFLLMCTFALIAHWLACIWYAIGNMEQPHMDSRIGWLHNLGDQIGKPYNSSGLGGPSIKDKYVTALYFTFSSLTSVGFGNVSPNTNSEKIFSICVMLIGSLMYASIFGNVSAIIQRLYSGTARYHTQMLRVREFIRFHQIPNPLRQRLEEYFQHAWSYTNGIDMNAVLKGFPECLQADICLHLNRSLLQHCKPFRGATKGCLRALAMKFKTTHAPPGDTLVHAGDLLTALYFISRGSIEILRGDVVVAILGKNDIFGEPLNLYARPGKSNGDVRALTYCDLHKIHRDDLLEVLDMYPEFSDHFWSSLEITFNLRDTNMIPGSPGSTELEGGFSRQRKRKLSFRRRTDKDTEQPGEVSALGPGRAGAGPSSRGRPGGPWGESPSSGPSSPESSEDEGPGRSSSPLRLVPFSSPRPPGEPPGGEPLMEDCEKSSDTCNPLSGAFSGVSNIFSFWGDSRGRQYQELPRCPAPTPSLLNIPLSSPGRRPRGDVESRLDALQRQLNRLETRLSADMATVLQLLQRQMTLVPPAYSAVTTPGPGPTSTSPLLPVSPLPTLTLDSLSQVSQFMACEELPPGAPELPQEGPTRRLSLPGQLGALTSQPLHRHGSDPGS
Glucagon-like peptide 1 receptor (Homo sapiens), sequence (P43220 whole entry, looked up): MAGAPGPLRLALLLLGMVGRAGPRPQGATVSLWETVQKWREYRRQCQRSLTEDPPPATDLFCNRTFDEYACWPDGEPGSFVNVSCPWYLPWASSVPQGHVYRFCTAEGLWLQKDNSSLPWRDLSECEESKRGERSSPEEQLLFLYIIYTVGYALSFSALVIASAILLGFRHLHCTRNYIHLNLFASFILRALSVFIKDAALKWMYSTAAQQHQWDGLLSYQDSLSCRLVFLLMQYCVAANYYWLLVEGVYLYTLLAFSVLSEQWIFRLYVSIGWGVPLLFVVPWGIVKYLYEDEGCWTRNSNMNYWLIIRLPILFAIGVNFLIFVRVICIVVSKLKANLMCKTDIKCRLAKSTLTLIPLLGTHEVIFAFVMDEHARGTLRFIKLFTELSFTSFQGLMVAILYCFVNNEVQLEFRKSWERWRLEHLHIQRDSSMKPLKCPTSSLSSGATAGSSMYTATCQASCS
Luciferin 4-monooxygenase (Photinus pyralis), sequence (P08659 whole entry, looked up): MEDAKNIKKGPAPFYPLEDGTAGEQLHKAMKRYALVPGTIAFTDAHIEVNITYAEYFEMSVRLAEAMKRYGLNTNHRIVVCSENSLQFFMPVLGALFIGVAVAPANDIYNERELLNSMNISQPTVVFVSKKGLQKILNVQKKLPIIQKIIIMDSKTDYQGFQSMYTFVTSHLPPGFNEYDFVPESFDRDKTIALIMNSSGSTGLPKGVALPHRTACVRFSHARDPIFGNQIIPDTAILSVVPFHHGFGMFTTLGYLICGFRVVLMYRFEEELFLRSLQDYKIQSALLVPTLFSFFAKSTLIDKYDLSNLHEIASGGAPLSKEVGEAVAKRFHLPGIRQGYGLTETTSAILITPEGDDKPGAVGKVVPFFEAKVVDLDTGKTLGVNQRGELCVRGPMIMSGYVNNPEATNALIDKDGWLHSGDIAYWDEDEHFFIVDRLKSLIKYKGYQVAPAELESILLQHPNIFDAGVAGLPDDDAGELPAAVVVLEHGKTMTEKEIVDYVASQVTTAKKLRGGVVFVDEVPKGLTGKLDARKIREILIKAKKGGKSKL
Glutaminase kidney isoform, mitochondrial (Homo sapiens), sequence (O94925 whole entry, looked up, canonical isoform): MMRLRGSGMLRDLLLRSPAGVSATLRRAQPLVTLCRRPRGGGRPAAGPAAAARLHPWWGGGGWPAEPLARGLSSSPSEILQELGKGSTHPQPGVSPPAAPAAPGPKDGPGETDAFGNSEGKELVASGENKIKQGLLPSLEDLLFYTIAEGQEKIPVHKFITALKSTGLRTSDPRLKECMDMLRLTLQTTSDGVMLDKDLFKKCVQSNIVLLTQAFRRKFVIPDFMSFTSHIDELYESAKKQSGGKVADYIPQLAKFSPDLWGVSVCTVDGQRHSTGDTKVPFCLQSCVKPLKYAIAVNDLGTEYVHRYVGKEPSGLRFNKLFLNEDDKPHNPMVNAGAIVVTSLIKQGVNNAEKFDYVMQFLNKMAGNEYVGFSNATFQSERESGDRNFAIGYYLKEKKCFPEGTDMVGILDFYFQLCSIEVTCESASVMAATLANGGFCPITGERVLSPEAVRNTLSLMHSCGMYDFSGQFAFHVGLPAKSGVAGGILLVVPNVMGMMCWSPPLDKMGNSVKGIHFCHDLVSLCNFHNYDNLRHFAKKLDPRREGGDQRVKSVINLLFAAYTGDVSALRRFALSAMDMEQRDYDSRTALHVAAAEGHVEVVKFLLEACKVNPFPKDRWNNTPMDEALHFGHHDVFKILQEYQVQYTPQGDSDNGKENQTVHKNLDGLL

CC(C)(C)C(=O)Oc1ccc(S(=O)(=O)Nc2ccccc2C(=O)NCC(=O)O)cc1
inactive: [1] | [2] | [3] | [4]

Cn1ccc2cc3c(cc21)CCN3C(=O)Nc1cccnc1
inactive: [1] | [3] | [5] | [6] | [7]
active: [2] 6.42 µM

O=c1[nH]cc(F)c(=O)[nH]1
not listed: [3] | [4]
inactive: all other assays above

COc1nc(C)nc(Cl)c1NC1=NCCN1
not listed: [4]
inactive: all other assays above

Clc1ccccc1C(c1ccccc1)(c1ccccc1)n1ccnc1
active: [1] 10 µM and 11.2 µM
not listed: [3]
inactive: all other assays above

CN1C(C(=O)Nc2ccccn2)=C(O)c2ccccc2S1(=O)=O
not listed: [4]
inactive: all other assays above

OCCN(CCO)c1nc(N2CCCCC2)c2nc(N(CCO)CCO)nc(N3CCCCC3)c2n1
active: [3] 10.2 µM
not listed: [4] | [7]
inactive: all other assays above

O=C(Nc1ccc([N+](=O)[O-])cc1Cl)c1cc(Cl)ccc1O
active: [2] 0.114 µM | [4] 2.51 µM
not listed: [3] | [9]
inactive: all other assays above

CC(CCc1ccc(O)cc1)NCCc1ccc(O)c(O)c1 (stereo not given)
inactive and 3.55 µM (active): [1]
not listed: [6] | [8]
inactive: all other assays above

NCCc1cnc[nH]1
not listed: [8]
inactive: all other assays above

Cc1cc(C(C)(C)C)c(O)c(C)c1CC1=NCCN1
active: [1] 11.2 µM
not listed: [4] | [8]
inactive: all other assays above

Nc1nc2c(ncn2COC(CO)CO)c(=O)[nH]1
not listed: [4]
inactive: all other assays above

NC(=O)OCC(COC(N)=O)c1ccccc1
not listed: [4]
inactive: all other assays above

Cc1ccc(C(=O)Nc2ccc(S(=O)(=O)O)c3cc(S(=O)(=O)O)cc(S(=O)(=O)O)c23)cc1NC(=O)c1cccc(NC(=O)Nc2cccc(C(=O)Nc3cc(C(=O)Nc4ccc(S(=O)(=O)O)c5cc(S(=O)(=O)O)cc(S(=O)(=O)O)c45)ccc3C)c2)c1
active: [2] 11.4 µM
inactive: [1] | [9] | [3] | [6] | [7]

COc1ccc2c(c1)c(CC(=O)O)c(C)n2C(=O)c1ccc(Cl)cc1
not listed: [3] | [4] | [9]
inactive: all other assays above

Cn1c(=O)c2c(ncn2C)n(C)c1=O
not listed: [4]
inactive: all other assays above

CC12CC3CC(C)(C1)CC(N)(C3)C2
not listed: [4]
inactive: all other assays above

CCOC(=O)Nc1ccc(NCc2ccc(F)cc2)nc1N
active: [1] 14.1 µM | [8] 12.6 µM
not listed: [3]
inactive: all other assays above

CC[C@@]1(O)C(=O)OCc2c1cc1n(c2=O)Cc2cc3c(CN(C)C)c(O)ccc3nc2-1
active: [3] 0.51 µM | [4] 15.8 µM
inactive: [2]

O=C1c2c(O)ccc(O)c2C(=O)c2c(NCCNCCO)ccc(NCCNCCO)c21
active: [3] 0.346 µM | [8] 3.55 µM
not listed: [1] | [4]
inactive: all other assays above

CN1CCN(C2=Nc3cc(Cl)ccc3Nc3ccccc32)CC1
inactive: [4] | [8] | [5] | [6]

O=C1Cc2cc(CCN3CCN(c4nsc5ccccc45)CC3)c(Cl)cc2N1
inactive: [2] | [8] | [5] | [6] | [7]

CN1CCN(CCCN2c3ccccc3Sc3ccc(Cl)cc32)CC1
inactive: [2] | [5] | [6] | [7]

COc1cc2nc(N(C)CCCNC(=O)C3CCCO3)nc(N)c2cc1OC (stereo not given)
inactive: [1] | [8] | [5] | [6] | [7]

COc1ccc(C2CNC(=O)C2)cc1OC1CCCC1 (stereo not given)
active: [6] 0.0461 µM
inactive: [1] | [8] | [5] | [7]

CCc1cccc2c3c([nH]c12)C(CC)(CC(=O)O)OCC3 (stereo not given)
inactive: [1] | [8] | [5] | [6] | [7]

CC(C(=O)O)c1cccc(C(=O)c2ccccc2)c1 (stereo not given)
inactive: [1] | [8] | [5] | [6]

CCCCc1oc2ccccc2c1C(=O)c1cc(I)c(OCCN(CC)CC)c(I)c1
active: [9] 32.2 µM | [3] 28.7 µM
not listed: [1] | [4]
inactive: all other assays above

CN(C)C(=N)N=C(N)N
inactive: [2] | [9] | [3]

CN(CCOc1ccc(NS(C)(=O)=O)cc1)CCc1ccc(NS(C)(=O)=O)cc1
inactive: [2] | [9] | [3]

Cc1ccccc1N1C(=O)c2cc(S(N)(=O)=O)c(Cl)cc2NC1C (stereo not given)
inactive: [2] | [8] | [5] | [6] | [7]

CN(C)C(=O)C(CCN1CCC(O)(c2ccc(Cl)cc2)CC1)(c1ccccc1)c1ccccc1
inactive: [2] | [8] | [5] | [6]

NC(CO)C(=O)NNCc1ccc(O)c(O)c1O (stereo not given)
inactive: [1] | [5] | [6] | [7]

CN1CCN2c3ccccc3Cc3ccccc3C2C1 (stereo not given)
not listed: [1] | [5]
inactive: all other assays above

CCN1CCCC1CNC(=O)c1cc(S(=O)(=O)CC)c(N)cc1OC (stereo not given)
inactive: [2] | [8] | [5] | [6] | [7]

C[C@H]1c2cccc(O)c2C(O)=C2C(=O)[C@]3(O)C(O)=C(C(N)=O)C(=O)[C@@H](N(C)C)[C@@H]3[C@@H](O)[C@@H]21
inactive: [1] | [5] | [6] | [7]

Cc1cnc(C(=O)NCCc2ccc(S(=O)(=O)NC(=O)NC3CCCCC3)cc2)cn1
not listed: [1] | [4] | [8]
inactive: all other assays above

CN1CCC(=C2c3ccccc3C=Cc3ccccc32)CC1
inactive: [2] | [8] | [5] | [6] | [7]

CN1C2CCC1CC(OC(=O)C(CO)c1ccccc1)C2 (stereo not given)
inactive: [8] | [5] | [7]

CC#C[C@]1(O)CC[C@H]2[C@@H]3CCC4=CC(=O)CCC4=C3[C@@H](c3ccc(N(C)C)cc3)C[C@@]21C
active: [5] 21.3 µM
inactive: [2] | [9] | [4] | [6] | [7]

CCCNCC(O)COc1ccccc1C(=O)CCc1ccccc1 (stereo not given)
inactive: [2] | [5] | [6] | [7]
active: [3] 25.6 µM

Cc1cc(C(C)(C)C)cc(C)c1CC1=NCCN1
not listed: [1] | [4]
inactive: all other assays above

CNCCCC12CCC(c3ccccc31)c1ccccc12
active: [9] 32.2 µM | [3] 32.2 µM
not listed: [1] | [4]
inactive: all other assays above

CN(C)CCCN1c2ccccc2CCc2ccc(Cl)cc21
active: [9] 20.3 µM
inactive: [2] | [8] | [5] | [6] | [7]

CN1CCC(=C2c3ccccc3CC(=O)c3sccc32)CC1
inactive: [2] | [5] | [6] | [7]

O=C(C1CCCCC1)N1CC(=O)N2CCc3ccccc3C2C1 (stereo not given)
inactive: [1] | [8] | [5] | [6]

COc1ccccc1OCCNCC(O)COc1cccc2[nH]c3ccccc3c12 (stereo not given)
active: [3] 25.6 µM
not listed: [1] | [9]
inactive: all other assays above

Nc1nnc(-c2cccc(Cl)c2Cl)c(N)n1
not listed: [1]
inactive: all other assays above

COc1ccc(CCN(C)CCCC(C#N)(c2ccc(OC)c(OC)c2)C(C)C)cc1OC (stereo not given)
inactive: [2] | [9] | [3] | [8] | [7]

Fc1ccc([C@@H]2CCNC[C@H]2COc2ccc3c(c2)OCO3)cc1
inactive: [8] | [5] | [6] | [7]

CCC1(C)CC(=O)NC1=O (stereo not given)
inactive: [1] | [5] | [6] | [7]

CC1COc2c(N3CCN(C)CC3)c(F)cc3c(=O)c(C(=O)O)cn1c23 (stereo not given)
inactive: [1] | [8] | [5] | [6] | [7]
